Reference: the supplement of paper PMC3334620
The full ranking holds about 33,000 sequences; the median of “E-score (-0.5 to 0.5)” is about -0.036, and the highest 2% start at about 0.37. For the sample, the highest values were picked, then their nearest neighbours and some sequences at random.

Each sequence was assayed against T1, Yer064c (UniProt P40041) (assay: PBM E-score (8-mer binding enrichment) (E-score (-0.5 to 0.5)); higher = stronger / more preferred TF binding). Settings: protein concentration: 200 nM; construct: GST-full length.
T1 sequence: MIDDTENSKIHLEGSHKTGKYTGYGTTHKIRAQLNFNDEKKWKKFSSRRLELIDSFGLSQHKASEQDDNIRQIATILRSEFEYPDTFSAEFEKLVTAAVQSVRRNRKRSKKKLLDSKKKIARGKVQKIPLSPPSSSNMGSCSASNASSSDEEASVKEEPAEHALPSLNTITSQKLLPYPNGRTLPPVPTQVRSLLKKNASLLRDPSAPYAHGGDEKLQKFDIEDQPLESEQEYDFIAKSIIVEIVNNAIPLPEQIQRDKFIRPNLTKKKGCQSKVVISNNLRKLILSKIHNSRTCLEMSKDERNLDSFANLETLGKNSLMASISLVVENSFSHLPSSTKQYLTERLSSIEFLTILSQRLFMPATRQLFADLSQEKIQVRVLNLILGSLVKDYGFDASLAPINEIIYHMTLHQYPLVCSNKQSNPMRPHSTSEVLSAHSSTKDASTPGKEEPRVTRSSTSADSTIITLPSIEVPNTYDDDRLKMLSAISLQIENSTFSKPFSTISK
In short: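 GST-tagged yeast TFs (full-length or DNA-binding domain) were made by PURExpress in vitro transcription/translation and applied at about 100-200 nM to universal all-10-mer Agilent arrays. The arrays were made double-stranded by primer extension, on fresh or once-stripped slides. Bound protein was detected with fluorescent anti-GST, and scans were normalised with masliner. Each ungapped eight-base word, pooled with its reverse complement, received an E-score (modified Wilcoxon-Mann-Whitney statistic) from the Universal PBM Analysis Suite.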

Row | Sequence | PBM E-score
1 | AGTGACAC | -0.0262
2 | CGGCTACA | -0.00254
3 | AATCACAG | 0.359
4 | AGCGCGGG | 0.00652
5 | ACATCATA | 0.107
6 | GTAAGTGA | 0.131
7 | GAACAGCA | -0.175
8 | GTAGCATA | -0.262
9 | GATTATGC | 0.112
10 | GGTCGTAC | -0.205
11 | AGTCAGGG | 0.439
12 | ACCTGGCA | -0.145
13 | CTTAATCC | 0.114
14 | CTACTGAG | 0.157
15 | AACCGCTA | -0.169
16 | AACGGTGC | -0.101
17 | CATTACCC | 0.0868
18 | GTTACTTA | 0.163
19 | ATCGACTC | 0.304
20 | GGTCGTGA | -0.0505
21 | AACTAAAC | -0.0459
22 | AACGGTGT | -0.021
23 | ATAAGTCA | 0.438
24 | ATTAGTGG | 0.11

Row | Sequence | PBM E-score
25 | GGCAACTA | -0.0239
26 | CCTTCTGA | -0.0564
27 | ATTCAATG | 0.204
28 | GTACTTAA | 0.123
29 | AAGTCTCA | 0.239
30 | ACACACGG | 0.0742
31 | TAAACCAA | -0.0214
32 | CACTATCC | -0.196
33 | CTGGGCTA | -0.161
34 | GGAGTCGA | 0.212
35 | CAGACTAA | 0.317
36 | AGTCAGAA | 0.434
37 | ATTCAATC | 0.308
38 | ACTCAGAG | 0.302
39 | CGATAGTA | 0.032
40 | CCAGACTC | 0.206
41 | AATCAAGG | 0.245
42 | GCTCATAA | 0.136
43 | AAAATAAC | 0.0567
44 | CACTACAC | -0.0592
45 | GTGACTAA | 0.488
46 | GGCACCCC | -0.215
47 | AAATCAGA | 0.158
48 | GTGTTGGA | -0.127

Row | Sequence | PBM E-score
49 | CGAGAATA | -0.0825
50 | CCTTTCTA | -0.251
51 | GTGGTTAA | 0.222
52 | TGTCGTAA | -0.0131
53 | GGGTATAA | -0.108
54 | ACTCATTC | 0.394
55 | TGTGCTAA | 0.0249
56 | ACAACGGT | -0.116
57 | CACGTGAG | 0.0942
58 | CGCTATTC | -0.0435
59 | TCTCATAA | 0.209
60 | GAAGATCC | -0.181
61 | TAAGACAA | -0.0363
62 | AGGAGCTC | -0.0695
63 | CCCGCGAA | 0.0838
64 | ATAATCAA | 0.269
65 | AGTCTTAA | 0.387
66 | AGTCTTCC | 0.432
67 | CGTCAGCA | -0.0315
68 | CAATTGCG | -0.0914
69 | GACGACGA | 0.00788
70 | AATGGGCT | -0.041
71 | ACGCCATC | -0.136
72 | CTGCGGTC | -0.245

Row | Sequence | PBM E-score
73 | GTTAATCA | 0.451
74 | CAACTCAC | 0.224
75 | TACTGATA | 0.0643
76 | ATCTCTAA | 0.0574
77 | AATGATTA | 0.449
78 | ACGAGTCA | 0.48
79 | CGTCTCCC | -0.223
80 | TTAGTCAA | 0.464
81 | ACGTCATG | 0.21
82 | CAGTCAGG | 0.333
83 | AAGACTAC | 0.413
84 | ATAGTCAC | 0.481
85 | GACTACGA | 0.413
86 | ACACTCAT | 0.25
87 | GGAAGCCC | -0.374
88 | AGGGAGTG | -0.175
89 | AACGGAAC | -0.134
90 | GAGGTGAC | 0.224
91 | ATGAGTGG | 0.193
92 | ACCCCTAA | -0.0884
93 | AGGGAGTC | 0.44
94 | ACTCACTC | 0.371
95 | GAGTCTCA | 0.411
96 | AGATCTTA | 0.137

Row | Sequence | PBM E-score
97 | AAAAGCCG | -0.213
98 | GGTCCATA | -0.194
99 | TACTCTAA | -0.042
100 | ACTACTAA | 0.25
101 | GCGCCATA | -0.26
102 | CACTCTCC | -0.0733
103 | CCGTCCCG | -0.193
104 | CACCCTGC | 0.118
105 | ACTCACAG | 0.353
106 | CGTCATGC | -0.173
107 | CGGTGCAG | -0.0907
108 | ATGAGATA | 0.0605
109 | ACACGACA | 0.106
110 | ACAGCGAC | 0.00958
111 | GATGATTA | 0.47
112 | AGTCACAG | 0.467
113 | GTAAGGTA | 0.00781
114 | CGATGTGA | 0.103
115 | ATGATTAA | 0.472
116 | AAGTCATG | 0.465
117 | AATTGACG | -0.178
118 | CACCGCAA | -0.0119
119 | GAGACTCC | 0.367
120 | AGTCACAC | 0.477

Row | Sequence | PBM E-score
121 | AGTCATCC | 0.49
122 | CAGTAGCC | -0.116
123 | ACTTGACA | 0.0454
124 | AAGGACTA | 0.375
125 | CCTGACGC | -0.133
126 | CGTTCCAC | -0.25
127 | CAAATCTC | 0.0434
128 | ACTCACCA | 0.388
129 | ATCGCACG | -0.0772
130 | CGGTCACC | -0.0952
131 | CGGAGTTA | -0.0037
132 | GATTCACC | 0.372
133 | GACTCGTA | 0.419
134 | CTAAGTAA | 0.204
135 | GAAGCGGA | -0.189
136 | AGGTGCAC | -0.143
137 | ACATAGTG | 0.0787
138 | AAAACTCT | -0.168
139 | CACTTAGA | 0.0684
140 | AGATAGGA | -0.126
141 | CTAGTAAG | 0.0365
142 | CTTGCCAC | 0.0476
143 | AGGGACTA | 0.222
144 | AATCTTAC | 0.183

Row | Sequence | PBM E-score
145 | CCAATCAG | 0.0381
146 | GCGTAGAA | -0.12
147 | AAATCAAG | 0.0497
148 | GACTCAGC | 0.457
149 | TCGACGAA | -0.00207
150 | ACGCGACA | -0.128
151 | CTAGTCCA | 0.109
152 | CACTGTGG | -0.177
153 | CCGGCTTA | -0.221
154 | CTGACTTC | 0.392
155 | GACTAATA | 0.445
156 | TGAGTACA | 0.376
157 | ATTTGAGG | -0.0184
158 | GGGAATCA | 0.418
159 | CATAACCA | 0.071
160 | AGTCACGG | 0.469
161 | CCGTCGCG | -0.0591
162 | GATCATCC | 0.171
163 | GACTCATA | 0.477
